Reference: PubChem BioAssay
For some assays here: Potency and affinity values are given separately. Active and inactive are the calls of the source.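 How the source made its calls, unless noted: active means primary screen active and over 50% activation in each of two duplicate runs; inactive means the rest.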

Columns and labels:
[1] = test system: TRPC4 beta (transient receptor potential cation channel C4), mouse; assay: TRPC4 cation channel opening, retest – cell-based, Fluo4 calcium, HEK293 TRPC4beta/mu-opioid, duplicates, 10 µM, confirmation (AID 2426;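 active means fluorescence ratio normalized to control raised more than 50% in primary screen plus both repeat runs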;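 on activation: percent rise of integrated ratio over buffer wells lacking compound which define 0%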); conditions: Fluo4 calcium fluorescence, at 10 µM; active compounds read high
[2] = test system: transient receptor potential cation channel C4 beta (TRPC4), mouse; assay: TRPC4 cation channel opening, second retest – cell-based, second round, Fluo4, HEK293 TRPC4beta/mu-opioid, 1 µM, confirmation (AID 2461); conditions: Fluo4 calcium fluorescence, at 1 µM; active compounds read high;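 on activation: 0% = wells without test compound as baseline of integrated fluorescence ratio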
[3] = test system: TRPC4 (transient receptor potential cation channel C4 beta), mouse; assay: potentiation of DAMGO EC20 TRPC4 response – cell-based, second round, Fluo-4, HEK293 TRPC4beta/mu-opioid, 1 µM, confirmation (AID 2554;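 active means primary screen hit whose fluorescence ratio, in both repeats, exceeds the weak agonist control mean by 3 SD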); conditions: DAMGO EC20, Fluo-4 calcium flux, at 1 µM; active compounds read high
[4] = test system: TRPC4 beta (transient receptor potential cation channel C4), mouse; assay: potentiation of DAMGO EC20 TRPC4 response – cell-based, Fluo-4, HEK293 TRPC4beta/mu-opioid, confirmation (AID 2555;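 active means primary screen hit whose calcium fluorescence ratio, in both repeats, exceeds the weak agonist control mean by 3 SD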); conditions: DAMGO EC20, Fluo-4 calcium flux, at 10 µM; active compounds read high
[5] = target: Short transient receptor potential channel 4 (Mus musculus) (UniProt Q9QUQ5); assay: blockers of DAMGO-evoked TRPC4 calcium flux – cell-based, Fluo4, HEK293 TRPC4beta/mu-opioid, confirmation (AID 2636;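 active means calcium signal cut by more than 3 SD below the full-agonist control yet still positive, in both repeats and the earlier primary screen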); conditions: at 10 µM; active compounds read high
[6] = target: Short transient receptor potential channel 4 (Mus musculus) (UniProt Q9QUQ5); assay: blockers of DAMGO-evoked TRPC4 calcium flux – cell-based, second round, Fluo4, HEK293 TRPC4beta/mu-opioid, 1 µM, confirmation (AID 2637;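 active means calcium signal ratio cut to more than 3 SD under the fully stimulated control mean yet still positive, in both repeats and the primary screen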;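 on inhibition: percent of integrated ratio relative to wells lacking test compound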); conditions: at 1 µM; active compounds read high
[7] = target: Short transient receptor potential channel 4 (Mus musculus) (UniProt Q9QUQ5); assay: potentiation of DAMGO-evoked TRPC4 calcium signal – cell-based, HEK293 TRPC4/mu-opioid, Fluo-4 calcium, EC20 DAMGO, dose response (AID 434941;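 active means earlier screen potentiator hit that boosts the TRPC4 ion channel at some dose, with a dose response; inactive means no potentiation, no dose response, or not a prior hit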;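 further: calcium entry triggered by an EC20 dose of DAMGO at the co-expressed mu-opioid receptor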)
[8] = target: Short transient receptor potential channel 4 (Mus musculus) (UniProt Q9QUQ5); assay: block of DAMGO-driven TRPC4 calcium entry – cell-based, HEK293 TRPC4/mu-opioid, Fluo-4 calcium, dose response (AID 434942;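 active means primary screen inhibitor hit that blocks the TRPC4 channel at some tested dose, yielding a dose curve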)
[9] = target: Short transient receptor potential channel 6 (Mus musculus) (UniProt Q61143); assay: TRPC6 blockade by TRPC4 inhibitor hits – cell-based, HEK293, membrane potential dye, duplicate, selectivity assay for TRPC4 inhibitor project, confirmation (AID 434948;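 active means active in primary screen and both duplicates, each dropping signal beyond three positive-control SD with fluorescence still positive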); conditions: HEK293 TRPC6, membrane potential dye fluorescence, at 10 µM, stimulated with maximal-effect acetylcholine; active compounds read high
[10] = target: Short transient receptor potential channel 6 (Mus musculus) (UniProt Q61143); assay: TRPC6 opening by TRPC4 activator hits – cell-based, HEK293, membrane potential dye, duplicate, selectivity assay for TRPC4 activator project, confirmation (AID 434950;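 active means membrane potential signal rise above negative control mean plus 3 SD in both duplicates, also active in the earlier TRPC4 screen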;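 on activation: 0% = buffer only wells and 100% = acetylcholine maximal-effect wells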); conditions: HEK293 TRPC6, membrane potential fluorescence, at 10 µM; activation: active compounds read high; outcome: activation
[11] = target: Short transient receptor potential channel 6 (Mus musculus) (UniProt Q61143); assay: positive modulators of mouse TRPC6 channel – HEK293 cells, membrane potential dye, duplicate, selectivity assay for TRPC4 potentiator project, confirmation (AID 434952;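 active means compound raising the membrane signal above positive-control mean plus 3 SD in both repeats, and a primary screen hit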); conditions: HEK293 TRPC6, membrane potential dye fluorescence, at 10 µM, maximal acetylcholine added after compound; active compounds read high
[12] = target: Short transient receptor potential channel 4 (Mus musculus) (UniProt Q9QUQ5); assay: calcium flux activators in TRPC4/5HT1a cells, counter-screen for TRPC4 activator project, cell-based, second counter screen, HEK293 TRPC4/5HT1a, Fluo-4 (AID 434977;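 active means calcium signal rise above buffer-control mean plus 5 SD in both duplicates, and also a hit in the primary screen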;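 on activation: plate controls were assay buffer for no effect and maximal serotonin response for full effect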); conditions: Fluo-4 calcium flux, at 10 µM; active compounds read high
[13] = serotonin-gated TRPC4 signal block – cell-based, second counter screen, HEK293 TRPC4/5HT1a, Fluo-4, counter-screen for TRPC4 inhibitor project, confirmation (AID 434978;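 active means primary screen active whose calcium signal fell more than 3 SD beyond the full-serotonin control mean in both duplicate plates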;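 further: serotonin given first at submaximal then at maximal dose after compound preincubation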); conditions: Fluo-4 calcium flux, at 10 µM, serotonin added to trigger calcium flux; active compounds read high
[14] = test system: TRPC4 (mouse), co-expressed with 5HT1a in HEK293; assay: enhancement of serotonin-evoked TRPC4 response – cell-based, second counter screen, HEK293 TRPC4/5HT1a, Fluo-4, counter-screen for TRPC4 potentiator project, confirmation (AID 434979;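 active means signal rise over 3 SD above mean of control wells given weak agonist, in both repeats and first screen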); conditions: Fluo-4 calcium flux, at 10 µM, serotonin added at its EC20 dose; active compounds read high
[15] = nonspecific calcium rise without TRPC4 – cell-based, HEK293 mu-opioid receptor line, counter-screen for TRPC4 activator project, confirmation (AID 449723;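 active means hit in primary screen, with calcium signal over 5 SD above buffer well mean in both duplicates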;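 further: counter screen cells carry the mu-opioid receptor alone and lack TRPC4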); conditions: HEK293 mu-opioid cells, Fluo-4 calcium fluorescence, at 10 µM; active compounds read high
[16] = nonspecific potentiation of DAMGO calcium response – cell-based, HEK293 mu-opioid receptor line, counter-screen for TRPC4 allosteric potentiator project, confirmation (AID 449724;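 active means calcium signal rise more than 3 SD above the low-dose agonist control mean, in both duplicate plates and the primary screen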); conditions: HEK293 mu-opioid receptor cells, Fluo-4 calcium flux, at 10 µM, compound added before EC20 DAMGO stimulus; active compounds read high
[17] = nonspecific flux increase, KCNQ1-free cells – parental CHO cells, counter-screen for KCNQ1 potentiator project (AID 493006;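 active means duplicate-averaged activation above buffer control mean plus 5 SD of those controls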;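 on activation: fluorescence ratio of max minus min over baseline after K+ and Tl+ depolarization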); conditions: parental CHO-K1 cells, FluxOR thallium flux, at 10 µM; active compounds read high
[18] = target: Potassium voltage-gated channel subfamily KQT member 1 (Homo sapiens) (UniProt P51787); assay: enhancement of KCNQ1 channel thallium flux – FluxOR thallium flux, CHO cells, duplicates, confirmation (AID 493007;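 active means potentiation averaged over duplicate wells exceeding buffer-only control mean by more than 3 SD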;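 on outcome: cells depolarized by a potassium plus thallium sulfate stimulus after compound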;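 on potentiation: 0% = buffer-only wells and 100% = R-L3 activator control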); conditions: KCNQ1 cell line, FluxOR thallium flux fluorescence, at 10 µM; active compounds read high, % of reference activator effect, buffer zero
[19] = target: Potassium voltage-gated channel subfamily KQT member 2 (Rattus norvegicus) (UniProt O88943); assay: KCNQ2 thallium flux enhancement – KCNQ2-CHO-K1 cells, selectivity assay for KCNQ1 potentiator project (AID 493009;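 active means mean duplicate potentiation above the buffer control mean plus 5 SD of buffer wells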;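 further: assay conditions were tuned for KCNQ1 rather than KCNQ2 modulators; signal is max minus min fluorescence divided by baseline after thallium stimulus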); conditions: FluxOR thallium flux fluorescence, at 10 µM; active compounds read high, scaled: buffer 0, activator control 100
[20] = target: Potassium voltage-gated channel subfamily KQT member 1 (Homo sapiens) (UniProt P51787); assay: KCNQ1 activators by electrophysiology – IonWorks patch clamp, KCNQ1-CHO cells, orthogonal assay for KCNQ1 potentiator project, confirmation (AID 493184;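 active means current rise at least 3 SD above the untreated control mean in each of two repeat wells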); conditions: automated patch clamp current, at 10 µM; active compounds read high

Chain of Potassium voltage-gated channel subfamily KQT member 2 (Rattus norvegicus) (O88943 whole entry, looked up): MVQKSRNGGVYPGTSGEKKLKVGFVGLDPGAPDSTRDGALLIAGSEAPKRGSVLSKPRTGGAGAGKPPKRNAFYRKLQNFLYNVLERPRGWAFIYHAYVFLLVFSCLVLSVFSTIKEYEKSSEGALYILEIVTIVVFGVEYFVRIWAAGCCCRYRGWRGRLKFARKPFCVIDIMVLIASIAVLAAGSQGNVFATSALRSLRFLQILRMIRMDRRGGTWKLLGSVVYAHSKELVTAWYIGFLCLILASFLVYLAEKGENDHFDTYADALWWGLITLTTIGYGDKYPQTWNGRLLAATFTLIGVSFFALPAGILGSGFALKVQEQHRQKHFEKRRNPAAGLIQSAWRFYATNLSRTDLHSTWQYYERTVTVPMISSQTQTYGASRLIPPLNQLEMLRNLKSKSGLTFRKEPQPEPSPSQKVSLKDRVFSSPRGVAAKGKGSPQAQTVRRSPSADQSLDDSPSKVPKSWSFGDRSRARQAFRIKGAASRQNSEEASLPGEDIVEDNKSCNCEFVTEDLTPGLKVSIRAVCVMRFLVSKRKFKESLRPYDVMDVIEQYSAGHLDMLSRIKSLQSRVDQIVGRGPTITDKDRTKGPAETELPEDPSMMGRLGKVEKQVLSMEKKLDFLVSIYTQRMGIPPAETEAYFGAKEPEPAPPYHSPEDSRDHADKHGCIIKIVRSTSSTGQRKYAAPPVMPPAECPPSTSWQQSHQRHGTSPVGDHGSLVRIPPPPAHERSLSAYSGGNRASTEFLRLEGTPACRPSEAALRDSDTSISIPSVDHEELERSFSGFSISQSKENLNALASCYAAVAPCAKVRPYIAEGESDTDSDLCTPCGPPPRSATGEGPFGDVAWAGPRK
Chain of Short transient receptor potential channel 6 (Mus musculus) (Q61143 whole entry, looked up): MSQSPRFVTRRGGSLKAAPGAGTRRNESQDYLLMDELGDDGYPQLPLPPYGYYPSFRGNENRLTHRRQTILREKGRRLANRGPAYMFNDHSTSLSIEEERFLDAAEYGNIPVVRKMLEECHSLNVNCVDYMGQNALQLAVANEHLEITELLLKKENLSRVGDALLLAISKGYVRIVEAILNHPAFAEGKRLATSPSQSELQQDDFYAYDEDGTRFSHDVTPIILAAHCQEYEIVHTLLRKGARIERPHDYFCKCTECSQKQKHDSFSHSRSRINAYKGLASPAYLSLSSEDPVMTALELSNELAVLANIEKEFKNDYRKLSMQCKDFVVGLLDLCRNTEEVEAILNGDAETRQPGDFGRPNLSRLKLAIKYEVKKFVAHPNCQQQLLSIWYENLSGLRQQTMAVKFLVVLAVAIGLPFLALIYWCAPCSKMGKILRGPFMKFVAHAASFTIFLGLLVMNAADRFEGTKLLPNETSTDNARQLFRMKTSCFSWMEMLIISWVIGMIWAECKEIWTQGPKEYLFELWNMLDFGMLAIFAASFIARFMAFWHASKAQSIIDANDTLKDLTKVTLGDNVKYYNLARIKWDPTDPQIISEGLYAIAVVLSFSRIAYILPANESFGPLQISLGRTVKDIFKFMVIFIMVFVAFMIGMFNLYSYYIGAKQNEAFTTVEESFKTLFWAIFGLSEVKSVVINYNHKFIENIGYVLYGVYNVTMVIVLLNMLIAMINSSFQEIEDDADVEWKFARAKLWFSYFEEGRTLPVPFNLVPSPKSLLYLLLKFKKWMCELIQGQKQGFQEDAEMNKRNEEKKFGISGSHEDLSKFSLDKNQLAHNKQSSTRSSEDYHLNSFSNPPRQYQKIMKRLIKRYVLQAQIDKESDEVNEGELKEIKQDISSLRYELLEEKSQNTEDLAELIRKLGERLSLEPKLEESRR
Chain of Potassium voltage-gated channel subfamily KQT member 1 (Homo sapiens) (P51787 whole entry, looked up): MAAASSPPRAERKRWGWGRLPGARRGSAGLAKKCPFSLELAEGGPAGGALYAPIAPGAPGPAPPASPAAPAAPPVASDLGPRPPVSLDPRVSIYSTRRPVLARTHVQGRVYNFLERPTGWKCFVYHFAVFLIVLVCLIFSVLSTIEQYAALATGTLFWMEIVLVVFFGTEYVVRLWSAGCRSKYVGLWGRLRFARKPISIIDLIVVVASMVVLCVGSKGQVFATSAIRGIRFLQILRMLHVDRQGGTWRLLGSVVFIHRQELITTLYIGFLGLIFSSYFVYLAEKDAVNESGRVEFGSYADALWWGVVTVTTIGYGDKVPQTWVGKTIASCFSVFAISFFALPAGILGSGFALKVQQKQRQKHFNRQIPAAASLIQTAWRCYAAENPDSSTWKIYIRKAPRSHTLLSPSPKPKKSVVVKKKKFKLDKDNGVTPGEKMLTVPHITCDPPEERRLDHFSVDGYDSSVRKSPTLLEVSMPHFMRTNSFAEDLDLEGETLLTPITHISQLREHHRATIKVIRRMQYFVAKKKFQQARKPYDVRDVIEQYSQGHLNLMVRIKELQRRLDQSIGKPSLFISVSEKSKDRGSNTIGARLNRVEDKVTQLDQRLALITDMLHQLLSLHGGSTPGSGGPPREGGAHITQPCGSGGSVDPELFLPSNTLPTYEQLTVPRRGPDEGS
Chain of Short transient receptor potential channel 4 (Mus musculus) (Q9QUQ5 whole entry, looked up): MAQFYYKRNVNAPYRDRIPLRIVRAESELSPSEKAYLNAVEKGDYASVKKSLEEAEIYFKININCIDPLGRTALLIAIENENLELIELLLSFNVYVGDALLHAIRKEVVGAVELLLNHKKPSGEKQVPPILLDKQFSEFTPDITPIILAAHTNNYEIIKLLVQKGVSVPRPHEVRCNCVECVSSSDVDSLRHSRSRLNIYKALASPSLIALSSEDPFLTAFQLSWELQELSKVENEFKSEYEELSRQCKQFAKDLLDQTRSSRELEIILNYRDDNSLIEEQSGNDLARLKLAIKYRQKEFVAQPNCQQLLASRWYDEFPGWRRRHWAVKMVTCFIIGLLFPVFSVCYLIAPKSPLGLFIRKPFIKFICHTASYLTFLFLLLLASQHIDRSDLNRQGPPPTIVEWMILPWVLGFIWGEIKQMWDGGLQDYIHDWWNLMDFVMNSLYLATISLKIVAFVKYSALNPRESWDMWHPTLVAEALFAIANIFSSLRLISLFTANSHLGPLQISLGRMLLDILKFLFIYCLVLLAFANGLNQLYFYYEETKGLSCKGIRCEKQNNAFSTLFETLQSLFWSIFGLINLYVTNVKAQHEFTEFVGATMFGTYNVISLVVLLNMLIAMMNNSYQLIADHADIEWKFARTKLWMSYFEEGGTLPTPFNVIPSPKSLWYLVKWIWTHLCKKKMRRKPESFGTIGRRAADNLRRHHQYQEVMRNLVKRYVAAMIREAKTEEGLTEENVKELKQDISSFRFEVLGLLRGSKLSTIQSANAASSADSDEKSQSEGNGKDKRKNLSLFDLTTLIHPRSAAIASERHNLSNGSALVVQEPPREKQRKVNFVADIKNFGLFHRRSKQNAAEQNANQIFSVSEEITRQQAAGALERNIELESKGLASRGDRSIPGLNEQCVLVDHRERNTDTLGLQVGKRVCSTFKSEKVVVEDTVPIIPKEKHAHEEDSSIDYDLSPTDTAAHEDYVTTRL

Structure (SMILES): Cc1cccc(C(=O)NNC(=S)NC(=O)c2ccccc2)c1
- activation [1]: 230% (active)
- outcome [2]: inactive
- outcome [3]: inactive
- outcome [4]: inactive
- outcome [5]: inactive
- outcome [6]: inactive
- outcome [7]: inactive
- outcome [8]: inactive
- outcome [9]: inactive
- activation [10]: 54.5% (active)
- outcome [11]: inactive
- activation [12]: 153% (active)
- outcome [13]: inactive
- outcome [14]: inactive
- activation [15]: 83.3% (active)
- outcome [16]: inactive
- outcome [17]: inactive
- potentiation [18]: 74.5% (active)
- potentiation [19]: 192% (active)
- outcome [20]: inactive

Structure (SMILES): CCN1/C(=C\c2ccc3ccccc3[n+]2CC)Sc2cc(C)ccc21
- activation [1]: 544% (active)
- activation [2]: 147% (active)
- outcome [3]: inactive
- potentiation [4]: 18% (active)
- outcome [5]: inactive
- outcome [6]: inactive
- outcome [7]: inactive
- outcome [8]: inactive
- outcome [9]: inactive
- outcome [10]: inactive
- outcome [11]: inactive
- activation [12]: 600% (active)
- outcome [13]: inactive
- potentiation [14]: 110% (active)
- activation [15]: 672% (active)
- activation [16]: 27400% (active)

Structure (SMILES): CCn1cc(CN2CCC(n3nccc3NC(=O)CCCc3ccccc3)CC2)cn1
- outcome [1]: inactive
- outcome [2]: inactive
- outcome [3]: inactive
- outcome [4]: inactive
- inhibition [5]: 95% (active)
- inhibition [6]: 58% (active)
- outcome [7]: inactive
- outcome [9]: inactive
- activation [10]: 36% (active)
- outcome [11]: inactive
- outcome [12]: inactive
- outcome [13]: inactive
- outcome [14]: inactive
- outcome [15]: inactive
- outcome [16]: inactive

Structure (SMILES): O=C(Nc1nnc(-c2cccs2)o1)c1cccc(C(F)(F)F)c1
- activation [1]: 151% (active)
- outcome [2]: inactive
- outcome [3]: inactive
- outcome [4]: inactive
- outcome [5]: inactive
- outcome [6]: inactive
- outcome [7]: inactive
- outcome [8]: inactive
- outcome [9]: inactive
- outcome [10]: inactive
- outcome [11]: inactive
- activation [12]: 57.6% (active)
- outcome [13]: inactive
- outcome [14]: inactive
- activation [15]: 29.9% (active)
- outcome [16]: inactive
- activation [17]: 208% (active)
- potentiation [18]: 50% (active)
- outcome [20]: inactive

Structure (SMILES): CCCCC(=O)NNC(=S)NC(=O)C(c1ccccc1)c1ccccc1
- activation [1]: 122% (active)
- outcome [2]: inactive
- outcome [3]: inactive
- outcome [4]: inactive
- outcome [5]: inactive
- outcome [6]: inactive
- outcome [7]: inactive
- outcome [8]: inactive
- outcome [9]: inactive
- activation [10]: 42% (active)
- outcome [11]: inactive
- activation [12]: 96.7% (active)
- outcome [13]: inactive
- outcome [14]: inactive
- activation [15]: 31.6% (active)
- outcome [16]: inactive
- outcome [17]: inactive
- outcome [18]: inactive
- outcome [19]: inactive
- outcome [20]: inactive

Structure (SMILES): OCC1(CC2CCCCO2)CCN(Cc2nc3ccccc3[nH]2)CC1 (stereo not given)
- outcome [1]: inactive
- outcome [2]: inactive
- outcome [3]: inactive
- outcome [4]: inactive
- inhibition [5]: 67% (active)
- outcome [6]: inactive
- outcome [7]: inactive
- outcome [9]: inactive
- activation [10]: 26.5% (active)
- outcome [11]: inactive
- outcome [12]: inactive
- outcome [13]: inactive
- outcome [14]: inactive
- outcome [15]: inactive
- outcome [16]: inactive

Structure (SMILES): CC(Oc1ccc(Cl)cc1)C(=O)NNC(=S)NC(=O)c1ccco1 (stereo not given)
- activation [1]: 192% (active)
- outcome [2]: inactive
- outcome [3]: inactive
- outcome [4]: inactive
- outcome [5]: inactive
- outcome [6]: inactive
- outcome [7]: inactive
- outcome [8]: inactive
- outcome [9]: inactive
- outcome [10]: inactive
- outcome [11]: inactive
- activation [12]: 104% (active)
- outcome [13]: inactive
- outcome [14]: inactive
- activation [15]: 29.1% (active)
- outcome [16]: inactive
- outcome [17]: inactive
- potentiation [18]: 50% (active)
- potentiation [19]: 170% (active)
- outcome [20]: inactive
